Measurements taken from PubChem BioAssay AID1159580 (chemical genetic matrix, 2015).
Values joined by “and” are separate entries in the source; they are usually repeats but may differ in a detail not shown here. Identical values can stand only once. Hit rate of the full screen: of about 5,500 compounds, about 2,000 (36%) were called active. Not shown: some 18% with an inconclusive outcome. No stated cut-off is given here; in the data, active means normalized growth mostly below about 0.91 (no sharp cut-off); inconclusive means no clear call, values can overlap the other calls; inactive means mostly above about 0.92. Some of the results follow.

Assay: chemical genetic growth profiling, strain panel (AID 1159580);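 further: tested at 20 µM; growth read once vehicle control cultures reached saturation at 30 °C; 1 = growth at the plate median or of vehicle wells; lower values mean less growth of the strain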
Settings: S. cerevisiae deletion strains, growth OD

Measured: normalized growth

COc1cc(OC)c2c(c1Cl)OC1(C2=O)C(O)=CC(=O)CC1C (stereo unspecified)
inactive: locus YAL021C, strain ccr4, active compounds read low 1.02 | locus YAL026C, strain drs2, active compounds read low 1.01 | locus YAL030W, strain snc1, active compounds read low 1.01 | locus YBL061C, strain skt5, active compounds read low 1.01 | locus YBR009C, strain hhf1, active compounds read low 1.01 | locus YBR021W, strain FUR4, active compounds read low 1.04 | locus YBR023C, strain chs3, active compounds read low 1.01 | locus YBR171W, strain sec66, active compounds read low 1.03 | locus YBR229C, strain ROT2, active compounds read low 1.02 | locus YBR231C, strain swc5, active compounds read low 1.01 | locus YBR279W, strain paf1, active compounds read low 1.01 | locus YCL011C, strain gbp2, active compounds read low 1.02 | locus YCL016C, strain dcc1, active compounds read low 1.01 | locus YCL029C, strain bik1, active compounds read low 1.01 | locus YCL061C, strain MRC1, active compounds read low 1.01 | locus YCL069W, strain vba3, active compounds read low 1.01 | locus YCR088W, strain abp1, active compounds read low 1.01 | locus YDL005C, strain med2, active compounds read low 1.01 | locus YDL035C, strain GPR1, active compounds read low 1.04 | locus YDL040C, strain nat1, active compounds read low 1.01 | locus YDL074C, strain BRE1, active compounds read low 1.07 | locus YDL101C, strain DUN1, active compounds read low 1.03 | locus YDL134C, strain PPH21, active compounds read low 1.01 | locus YDL185W, strain tfp1, active compounds read low 0.981 | locus YDL192W, strain arf1, active compounds read low 1.02 | locus YDR001C, strain nth1, active compounds read low 1.01 | locus YDR069C, strain doa4, active compounds read low 1.01 | locus YDR101C, strain arx1, active compounds read low 1.02 | locus YDR137W, strain rgp1, active compounds read low 1.02 | locus YDR159W, strain sac3, active compounds read low 1.02 | locus YDR162C, strain NBP2, active compounds read low 1.05 | locus YDR195W, strain ref2 1.03 | locus YDR297W, strain sur2, active compounds read low 1.01 | locus YDR318W, strain mcm21, active compounds read low 1 | locus YDR334W, strain swr1, active compounds read low 1.01 | locus YDR335W, strain msn5, active compounds read low 1.02 | locus YDR388W, active compounds read low 1.01 | locus YDR392W, strain spt3, active compounds read low 1.01 | locus YDR502C, strain sam2, active compounds read low 0.986 | locus YEL003W, strain gim4, active compounds read low 1.01 | locus YEL037C, strain rad23, active compounds read low 1 | locus YEL061C, strain CIN8 (second series), active compounds read low 1.01 | locus YER015W, strain faa2, active compounds read low 1.01 | locus YER016W, strain bim1, active compounds read low 1.02 | locus YER110C, active compounds read low 0.977 | locus YER111C, strain swi4, active compounds read low 1.01 | locus YER155C, strain BEM2 (second series), active compounds read low 1.03 | locus YER155C, strain BEM2, active compounds read low 1.02 | locus YER167W, strain BCK2, active compounds read low 1.02 | locus YFR010W, strain ubp6, active compounds read low 1.01 | locus YGL078C, strain dbp3, active compounds read low 0.978 | locus YGL086W, strain mad1, active compounds read low 1.01 | locus YGL167C, strain pmr1, active compounds read low 1.02 | locus YGL173C, strain kem1, active compounds read low 1.01 | locus YGL227W, strain vid30, active compounds read low 1.01 | locus YGL240W, strain doc1, active compounds read low 1 | locus YGL248W, strain PDE1, active compounds read low 1.02 | locus YGL253W, strain hxk2, active compounds read low 1.01 | locus YGR135W, strain pre9, active compounds read low 0.983 | locus YGR252W, strain gcn5, active compounds read low 0.915 | locus YHR013C, strain ard1, active compounds read low 1.03 | locus YHR027C, strain rpn1, active compounds read low 1.01 | locus YHR030C, strain SLT2, active compounds read low 1.02 and 0.99 | locus YHR079C, strain IRE1 (second series), active compounds read low 0.979 | locus YHR079C, strain IRE1, active compounds read low 0.997 | locus YHR094C, strain hxt1, active compounds read low 0.983 | locus YHR129C, strain ARP1, active compounds read low 1.02 | locus YHR142W, strain chs7, active compounds read low 1.02 | locus YHR200W, strain rpn10, active compounds read low 0.999 | locus YIL066C, strain RNR3, active compounds read low 1.07 | locus YIL073C, strain SPO22, active compounds read low 1 | locus YIL125W, strain kgd1, active compounds read low 0.99 | locus YIR030C, strain dcg1, active compounds read low 1.01 | locus YJL092W, strain hpr5, active compounds read low 1.01 | locus YJL095W, strain BCK1 (second series), active compounds read low 1 | locus YJL095W, strain BCK1, active compounds read low 1.04 and 0.978 | locus YJL115W, strain asf1, active compounds read low 1 | locus YJL129C, strain trk1, active compounds read low 1.02 | locus YJL134W, strain LCB3, active compounds read low 1.02 | locus YJL154C, strain vps35, active compounds read low 1.02 | locus YJL164C, strain tpk1, active compounds read low 1.01 | locus YJL166W, strain qcr8, active compounds read low 1.01 | locus YJL168C, strain set2, active compounds read low 0.977 | locus YJL187C, strain SWE1 (second series), active compounds read low 1.03 | locus YJL187C, strain SWE1, active compounds read low 1.01 | locus YJR066W, strain TOR1, active compounds read low 0.9
